# Assay results reported in publication PMC11062922 (Nature Chemical Biology, 2023).
# Like-named read-outs stand apart in the source and are kept apart here.
# Legend:
# Parameters in all cases: species or system human, MV4-11 + K-562 + COLO205 + SK-N-BE2 + OVCAR-8
# ADCK3 = settings: read-out: apparent Kd, n = 1
# BRAF = settings: read-out: apparent Kd; compound concentrations: 100 nM and 1000 nM (sheet 'Samples'), CATDS: 0.639948734699749; n = 1
# MAP2K5 = settings: read-out: apparent Kd; compound concentrations: 100 nM and 1000 nM (sheet 'Samples'), CATDS: 0.203043275988008; n = 1
# PTK6 = settings: read-out: apparent Kd; compound concentrations: 100 nM and 1000 nM (sheet 'Samples'), CATDS: 0.17376653089903399; n = 1
# RIPK3 = settings: read-out: apparent Kd; compound concentrations: 100 nM and 1000 nM (sheet 'Samples'), CATDS: 9.1073681697651607E-2; n = 1
# TESK1 = settings: read-out: apparent Kd; compound concentrations: 100 nM and 1000 nM (sheet 'Samples'), CATDS: 9.2639666275084007E-2; n = 1
# ZAK = settings: read-out: apparent Kd; compound concentrations: 100 nM and 1000 nM (sheet 'Samples'), CATDS: 0.21269926478279999; n = 1
# BMPR2 = settings: read-out: apparent Kd; compound concentrations: 100 nM and 1000 nM (sheet 'Samples'), CATDS: 0.122163431962668; n = 1
# CSNK1A1 = settings: read-out: apparent Kd, compound concentrations: 100 nM and 1000 nM (sheet 'Samples'), n = 1
# CSNK1D = settings: read-out: apparent Kd; compound concentrations: 100 nM and 1000 nM (sheet 'Samples'), CATDS: 0.25978966817559301; n = 1
# CSNK1E = settings: read-out: apparent Kd; compound concentrations: 100 nM and 1000 nM (sheet 'Samples'), CATDS: 0.174355768455381; n = 1
# PKN2 = settings: read-out: apparent Kd; compound concentrations: 100 nM and 1000 nM (sheet 'Samples'), CATDS: 0.12366746425094501; n = 1
# DHCR24 = settings: read-out: apparent Kd; compound concentrations:100 nM and 1000 nM (sheet 'Samples'); n = 1
# DJA1 = test system: T1, DJA1; settings: read-out: apparent Kd; compound concentrations:100 nM and 1000 nM (sheet 'Samples'); n = 1
# T1 construct: gene DNAJA1
# ERBB3 = settings: read-out: apparent Kd; compound concentrations:100 nM and 1000 nM (sheet 'Samples'); n = 1
# PI4KA = settings: read-out: apparent Kd; compound concentrations:100 nM and 1000 nM (sheet 'Samples'); n = 1
# PI4KB = settings: read-out: apparent Kd; compound concentrations:100 nM and 1000 nM (sheet 'Samples'); n = 1
# PIK3C2A = settings: read-out: apparent Kd; compound concentrations:100 nM and 1000 nM (sheet 'Samples'); n = 1
# PIK3C2B = settings: read-out: apparent Kd; compound concentrations:100 nM and 1000 nM (sheet 'Samples'); n = 1
# PIK3CA = settings: read-out: apparent Kd; compound concentrations:100 nM and 1000 nM (sheet 'Samples'); n = 1
# PIK3CB = settings: read-out: apparent Kd; compound concentrations:100 nM and 1000 nM (sheet 'Samples'); n = 1
# PIK3CD = settings: read-out: apparent Kd; compound concentrations:100 nM and 1000 nM (sheet 'Samples'); n = 1
# PRKDC = settings: read-out: apparent Kd; compound concentrations:100 nM and 1000 nM (sheet 'Samples'); n = 1
# AKT1 = settings: read-out: apparent Kd; compound concentrations: 100 nM and 1000 nM (sheet 'Samples'), CATDS: 7.0300825665370006E-2; n = 1
# AKT2 = settings: read-out: apparent Kd; compound concentrations: 100 nM and 1000 nM (sheet 'Samples'), CATDS: 7.1049746121653101E-2; n = 1
# AKT3 = settings: read-out: apparent Kd; compound concentrations: 100 nM and 1000 nM (sheet 'Samples'), CATDS: 7.9002074728764499E-2; n = 1
# CAMK4 = settings: read-out: apparent Kd; compound concentrations: 100 nM and 1000 nM (sheet 'Samples'), CATDS: 6.2704005161184906E-2; n = 1
# MAP2K1 = settings: read-out: apparent Kd; compound concentrations: 100 nM and 1000 nM (sheet 'Samples'), CATDS: 7.1306793514003305E-2; n = 1
# MAP2K2 = settings: read-out: apparent Kd; compound concentrations: 100 nM and 1000 nM (sheet 'Samples'), CATDS: 7.3872380173305399E-2; n = 1
# MAPK9 = settings: read-out: apparent Kd; compound concentrations: 100 nM and 1000 nM (sheet 'Samples'), CATDS: 6.4176537599483302E-2; n = 1
# NQO1 = settings: read-out: apparent Kd; compound concentrations: 100 nM and 1000 nM (sheet 'Samples'), CATDS: 8.1829364824624801E-2; n = 1
# PIM2 = settings: read-out: apparent Kd; compound concentrations: 100 nM and 1000 nM (sheet 'Samples'), CATDS: 7.6487231298609404E-2; n = 1
# PYGL = settings: read-out: apparent Kd; compound concentrations: 100 nM and 1000 nM (sheet 'Samples'), CATDS: 6.9677029727435405E-2; n = 1
# RIOK2 = settings: read-out: apparent Kd; compound concentrations: 100 nM and 1000 nM (sheet 'Samples'), CATDS: 6.63813283152343E-2; n = 1
# SMC4 = settings: read-out: apparent Kd; compound concentrations: 100 nM and 1000 nM (sheet 'Samples'), CATDS: 6.4174106680799994E-2; n = 1
# ADRBK1 = settings: read-out: apparent Kd; compound concentrations:100 nM and 1000 nM (sheet 'Samples'); n = 1
# MAPK11 = settings: read-out: apparent Kd; compound concentrations:100 nM and 1000 nM (sheet 'Samples'); n = 1
# MAPKAPK2 = settings: read-out: apparent Kd; compound concentrations:100 nM and 1000 nM (sheet 'Samples'); n = 1
# [1] = compound concentrations:100 nM and 1000 nM (sheet 'Samples')
structure (smiles),measurement,setting,value
CCCS(=O)(=O)Nc1ccc(F)c(-n2cc(-c3cncc(OC)c3)nn2)c1F [BI00865461],potency estimated from few doses,"ADCK3; compound concentrations: 100 nM and 1000 nM (sheet 'Samples'), CATDS: 9.7263378995511504E-2",1210 nM
same,potency estimated from few doses,BRAF,7.45 nM
same,potency estimated from few doses,MAP2K5,70.4 nM
same,potency estimated from few doses,PTK6,108 nM
same,potency estimated from few doses,RIPK3,1790 nM
same,potency estimated from few doses,TESK1,1610 nM
same,potency estimated from few doses,ZAK,62.5 nM
Cc1cc(C)c2c(n1)sc1c(N)ncnc12 [RO4241967-000],potency estimated from few doses,"ADCK3; compound concentrations: 100 nM and 1000 nM (sheet 'Samples'), CATDS: 0.164080926877189",987 nM
same,potency estimated from few doses,BMPR2,2210 nM
same,potency estimated from few doses,CSNK1A1; CATDS: 0.24698540566434601,453 nM
same,potency estimated from few doses,CSNK1D,417 nM
same,potency estimated from few doses,CSNK1E,864 nM
same,potency estimated from few doses,PKN2,2120 nM
O=C(Nc1cccc(-c2nn3ccccc3c2-c2ccnc(Nc3cccc(F)c3)n2)c1)c1c(F)ccc(F)c1Cl [GSK357952A],potency estimated from few doses,"ADCK3; compound concentrations: 100 nM and 1000 nM (sheet 'Samples'), CATDS: 1",131 nM
COc1ccc(-c2cc3c(C)nc(N)nc3n([C@H]3CC[C@H](OCCO)CC3)c2=O)cn1 [PFE-PKIS_29],potency estimated from few doses,ADCK3; [1],1460 nM
same,potency estimated from few doses,DHCR24,1750 nM
same,potency estimated from few doses,DJA1,1960 nM
same,potency estimated from few doses,ERBB3,453 nM
same,potency estimated from few doses,PI4KA,61.5 nM
same,potency estimated from few doses,PI4KB,702 nM
same,potency estimated from few doses,PIK3C2A,999 nM
same,potency estimated from few doses,PIK3C2B,34.9 nM
same,potency estimated from few doses,PIK3CA,1.27 nM
same,potency estimated from few doses,PIK3CB,10.3 nM
same,potency estimated from few doses,PIK3CD,0.67 nM
same,potency estimated from few doses,PRKDC,817 nM
O=C(NC1CCN(c2ccnc(Nc3ccc(F)cc3)n2)C1)c1cc2ccccc2s1 (centres unmarked) [GSK1379716A],potency estimated from few doses,"ADCK3; compound concentrations: 100 nM and 1000 nM (sheet 'Samples'), CATDS: 8.9568558281788502E-2",1140 nM
same,potency estimated from few doses,AKT1,1780 nM
same,potency estimated from few doses,AKT2,1740 nM
same,potency estimated from few doses,AKT3,1420 nM
same,potency estimated from few doses,CAMK4,2280 nM
same,potency estimated from few doses,CSNK1A1; CATDS: 6.8994714696940407E-2,1850 nM
same,potency estimated from few doses,MAP2K1,1730 nM
same,potency estimated from few doses,MAP2K2,1610 nM
same,potency estimated from few doses,MAPK9,2160 nM
same,potency estimated from few doses,NQO1,1330 nM
same,potency estimated from few doses,PIM2,1500 nM
same,potency estimated from few doses,PYGL,1810 nM
same,potency estimated from few doses,RIOK2,2010 nM
same,potency estimated from few doses,SMC4,2160 nM
CNC(=O)c1ccc(C)c(-n2c(C)cc(OCc3ccc(F)cc3F)c(Br)c2=O)c1 [PFE-PKIS_41],potency estimated from few doses,ADCK3; [1],1260 nM
same,potency estimated from few doses,ADRBK1,1490 nM
same,potency estimated from few doses,MAPK11,34.7 nM
same,potency estimated from few doses,MAPKAPK2,23.3 nM
